Source: PubChem BioAssay AID1159580 (chemical genetic matrix, 2015)
Screen size: about 5,500 compounds; about 2,000 (36%) were called active. About 18% were inconclusive and are not listed. Rule as the data show it: active = normalized growth mostly below about 0.91 (no sharp cut-off); inconclusive = no clear call, values can overlap the other calls; inactive = mostly above about 0.92. The list shows a part of the results.

Experiment: chemical genetic growth profiling, strain panel (AID 1159580);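 also: tested at 20 µM; growth read once vehicle control cultures reached saturation at 30 °C; 1 = growth at the plate median or of vehicle wells; lower values mean less growth of the strain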
Settings: S. cerevisiae deletion strains, growth OD

Measured: normalized growth

Oc1ccc2c3c1O[C@H]1[C@@H](O)CC[C@@]4(O)C(C2)N(CC2CCC2)CCC314 (stereo partly specified)
inactive: locus YAL040C, strain CLN3, hits give low values 1.01 | locus YCL061C, strain MRC1 (second series), hits give low values 0.998 | locus YDR150W, strain NUM1, hits give low values 1.01 | locus YDR363W, strain ESC2, hits give low values 1.01 | locus YER002W, strain NOP16, hits give low values 1 | locus YMR263W, strain SAP30, hits give low values 1 | locus YMR307W, strain GAS1, hits give low values 0.998 | locus YNL128W, strain TEP1, hits give low values 0.995 | locus YNL153C, strain GIM3, hits give low values 1.01 | locus YNL175C, strain NOP13, hits give low values 1.01 | locus YNL197C, strain WHI3, hits give low values 1.03 | locus YNL224C, strain SQS1, hits give low values 1.02 | locus YNL322C, strain KRE1, hits give low values 1.01 | locus YOR083W, strain WHI5 (second series), hits give low values 0.984 | locus YPL241C, strain CIN2, hits give low values 1

O=C(c1ccc(Cl)cc1)N(Cc1ccccc1)Cc1cccnc1
inactive: locus YAR019C, strain CDC15, hits give low values 0.994 | locus YBL105C, strain PKC1, hits give low values 0.985 | locus YBR135W, strain CKS1, hits give low values 0.989 | locus YBR136W, strain MEC1, hits give low values 0.979 | locus YBR160W, strain CDC28, hits give low values 0.986 | locus YDL017W, strain CDC7, hits give low values 0.981 | locus YDL028C, strain MPS1, hits give low values 0.989 | locus YDL101C, strain DUN1, hits give low values 0.987 | locus YDL108W, strain KIN28, hits give low values 0.98 | locus YDL132W, strain cdc53, hits give low values 0.993 | locus YDL214C, strain PRR2, hits give low values 0.866 | locus YDR052C, strain DBF4, hits give low values 0.985 | locus YDR054C, strain cdc34, hits give low values 0.987 | locus YDR226W, strain ADK1, hits give low values 0.987 | locus YDR477W, strain SNF1, hits give low values 0.886 | locus YER123W, strain YCK3, hits give low values 0.748 | locus YER133W, strain GLC7, hits give low values 0.868 | locus YFL009W, strain cdc4, hits give low values 0.994 | locus YFL029C, strain CAK1, hits give low values 0.996 | locus YFR003C, strain YPI1, hits give low values 0.983 | locus YFR019W, strain FAB1, hits give low values 0.801 | locus YFR028C, strain CDC14, hits give low values 0.992 | locus YGR040W, strain KSS1, hits give low values 0.874 | locus YGR052W, strain FMP48, hits give low values 0.869 | locus YGR092W, strain DBF2, hits give low values 0.865 | locus YHR030C, strain SLT2, hits give low values 0.976 | locus YHR079C, strain IRE1, hits give low values 0.96 | locus YHR082C, strain KSP1, hits give low values 0.896 | locus YHR205W, strain SCH9, hits give low values 0.918 | locus YIL147C, strain SLN1, hits give low values 0.977 | locus YJL095W, strain BCK1, hits give low values 0.862 | locus YJL128C, strain PBS2, hits give low values 0.956 | locus YJL157C, strain FAR1, hits give low values 0.845 | locus YJR016C, strain ILV3, hits give low values 0.99 | locus YJR066W, strain TOR1 (second series), hits give low values 0.853 | locus YJR066W, strain TOR1, hits give low values 0.89 | locus YKL048C, strain ELM1, hits give low values 0.965 | locus YKL067W, strain YNK1, hits give low values 0.885 | locus YKL101W, strain HSL1, hits give low values 0.905 | locus YKL193C, strain SDS22, hits give low values 0.987 | locus YKL203C, strain TOR2, hits give low values 0.944 | locus YLR113W, strain HOG1, hits give low values 0.884 | locus YLR133W, strain CKI1, hits give low values 0.905 | locus YLR403W, strain SFP1, hits give low values 0.864 | locus YML070W, strain DAK1, hits give low values 0.859 | locus YMR001C, strain CDC5, hits give low values 0.991 | locus YMR205C, strain PFK2 (second series), hits give low values 0.885 | locus YMR277W, strain FCP1, hits give low values 0.989 | locus YNL006W, strain LST8, hits give low values 1.01 | locus YNL020C, strain ARK1, hits give low values 0.885 | locus YNL161W, strain CBK1, hits give low values 0.994 | locus YNL183C, strain NPR1, hits give low values 0.909 | locus YNL207W, strain RIO2, hits give low values 0.986 | locus YNL222W, strain SSU72, hits give low values 0.989 | locus YNL307C, strain MCK1 (second series), hits give low values 0.885 | locus YOL078W, strain AVO1, hits give low values 0.994 | locus YOL136C, strain PFK27, hits give low values 0.877 | locus YOR061W, strain CKA2, hits give low values 0.828 | locus YOR119C, strain RIO1, hits give low values 0.915 | locus YOR231W, strain MKK1, hits give low values 0.912 | locus YOR329C, strain SCD5, hits give low values 0.991 | locus YPL031C, strain PHO85, hits give low values 0.877 | locus YPL153C, strain RAD53, hits give low values 0.851 | locus YPL204W, strain HRR25, hits give low values 0.885 | locus YPL209C, strain IPL1, hits give low values 0.988 | locus YPL256C, strain CLN2, hits give low values 0.966 | locus YPR025C, strain CCL1, hits give low values 0.984 | locus YPR106W, strain ISR1, hits give low values 0.995 | locus YPR111W, strain DBF20, hits give low values 0.998 | strain NNK1, hits give low values 0.991 | strain TSCII, hits give low values 0.995
